According to PubChem BioAssay AID687009 (National Center for Advancing Translational Sciences (NCATS), 2013):
Records with an inconclusive call do not appear. Active and inactive are the calls of the source. Calls follow the shape of the dose curve; as a rule, active = well fitted curve in the direction sought with a large enough effect; inconclusive = small, poorly fitted or top-dose-only effect, or another doubt; inactive = no such curve, though single readings can be large or run the other way.

molecular target: Lysine-specific histone demethylase 1A (Homo sapiens) (UniProt O60341); test: qHTS Assay for Inhibitors of Human Jumonji Domain Containing 2E (JMJD2E): Counterscreen with LSD1; settings: Amplex Red/HRP fluorescence; series mostly up to 57.1 µM; activity, negative = inhibition: at the top concentration
Source text: The fine interplay among methylation states of several lysine residues on the tails of histone proteins is a major determinant of the transcriptional state of the associated DNA coding regions and is commonly referred to as the histone code. Histone lysine demethylases catalyze the removal of methyl groups from methylated lysine sidechains on histones H3 and H4, thus antagonizing the reactions catalyzed by histone lysine methyltransferases. […] In search for novel inhibitors of JMJD2E demethylase, a member of the largest set of histone demethylases belonging to the Fe(II) and 2-oxoglutarate oxygenase (2OG) superfamily, we performed a quantitative high-throughput screen (Inglese 2006) by using an assay which utilizes a trimethylated peptide substrate corresponding to a fragment of histone H3 (sequence ARKme3STGGK) with detection of the formaldehyde co-product in real time by a formaldehyde dehydrogenase (FDH) coupled reaction. FDH catalyzes oxidation of formaldehyde to formic acid with the concomitant reduction of the non-fluorescent beta-nicotinamide adenine dinucleotide hydrate (NAD+) cofactor to the fluorescent NADH co-product. Compounds that were validated hits were screened against the histone LSD1 histone demethylase. […] NIH Chemical Genomics Center [NCGC] NIH Molecular Libraries Probe Centers Network [MLPCN] MLPCN Grant: MH084681 Assay Submitter (PI): Udo Oppermann, Structural Genomics Consortium, University of Oxford
The assay was performed in a buffer containing 10 mM HEPES, Na pH 7.5, 5 mM MgCl2, 50 mM KCl, 0.01% Nonidet P-40, and 0.1% BSA. LSD1 was sourced from BPS Bioscience (Cat. No. 50100, San Diego, CA) and the substrate peptide was synthesized and purified by Tufts University Core Facilities (Boston, MA). Reagents (3 microL) containing either buffer-only (inhibited control) or LSD1 (120 nM) were dispensed into a 1,536-well Aurora black solid bottom cycloolefin plate (see Table 1 for protocol steps). Compounds (23 nL) were transferred via Kalypsys pintool equipped with a 1,536-pin array. The plate was incubated for 10 min at room temperature, followed by the addition of 1 microL 4 X substrate (10 mM HEPES, pH 7.5, 8 U/mL HRP, 800 µM Amplex Red, and 200 microM H3K4Me2 peptide [Sequence H-ARTXQTARKSTGGKAPRKQLA-NH2, where X = Nepsilon,Nepsilon-dimethyl-L-lysine]) to start the reaction. The plate was then centrifuged at 1,000 rpm for 15 seconds, and the fluorescence intensity was recorded on a ViewLux High-throughput CCD imager (Perkin-Elmer) using standard TAMRA optics (525 nm excitation and 598 nm emission). The plate was then incubated for 30 min at room temperature, and a second read on the ViewLux was performed. The fluorescence intensity difference over the 30 min was used to calculate the respective reaction rate for each well.

| Compound | activity, negative = inhibition | Potency |
| --- | --- | --- |
| CN1CCN(C(=O)c2ccc(-c3cnc4c(O)ccc(C(=O)O)c4c3)cc2)CC1 | -15.6% (inactive) |  |
| O=C(O)c1ccnc2c(O)cccc12 | -19% (inactive) |  |
| O=C(O)c1ccc(O)c2ncccc12 | -17% (inactive) |  |
| NC(=O)c1ccnc2c(O)cccc12 | -17.5% (inactive) |  |
| O=C(O)c1ccc(O)c2ncc(-c3ccc(C(=O)N4CCNCC4)cc3)cc12 | -16.8% (inactive) |  |
| O=C(O)c1ccc(O)c2ncc(-c3cccc(N4CCOCC4)c3)cc12 | -17.8% (inactive) |  |
| CN(C)CCCNC(=O)c1ccc(-c2cnc3c(O)ccc(C(=O)O)c3c2)cc1 | -17.5% (inactive) |  |
| O=C(O)c1ccc(O)c2ncc(-c3ccc(N4CCOCC4)cc3)cc12 | -20.2% (inactive) |  |
| CN(C)CCCN1CCCN(C(=O)c2cccc(-c3cc(O)c4ncccc4c3)c2)C1 |  | 10.8 µM (active) |
| O=C(O)c1ccc(O)c2ncc(C3CCNCC3)cc12 | -15% (inactive) |  |
